Here are results for seven compounds from PubChem BioAssay (NCATS).

Records with an inconclusive call do not appear. Values without a mark were called inactive. Calls of active or inactive are those of the source. Calls come from the whole dose curve; as a rule, active = well fitted curve in the direction sought with a large enough effect; inconclusive = small, poorly fitted or top-dose-only effect, or another doubt; inactive = no such curve, though single readings can be large; an effect the other way counts as inactive or inconclusive.

One test relates to CRL-7250. In words: Cytotoxic Profiling of Annotated Libraries Using Quantitative High-Throughput Screening (AID 1296008). For max response: % is set by controls: 0 for no effect and ±100 for the full control effect. Note: nearly all actives have a fitted effect of over 60% in size. The note with it: Five cell lines viability, CellTiter-Glo ATP luminescence, 48-72 h; max response: active compounds read low. A digest of the protocol: (§1)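 Compounds were pin-transferred onto cells and incubated 48 or 72 hr at 37 degree Celsius, 95% humidity. CellTiter-Glo was added, plates sat 10 min at room temperature, then ATP-coupled luminescence was imaged as the viability read-out.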

Test [1] deals with HaCat. The test is described as above. The note with it: Five cell lines viability, CellTiter-Glo ATP luminescence, 48-72 h; max response: active compounds read low. A digest of the protocol:
as §1

The next test relates to KB-3-1. Described as above. The note with it: Five cell lines viability, CellTiter-Glo ATP luminescence, 48-72 h; max response: active compounds read low. An outline of the steps: as §1
Test [2] has as its system NIH3T3. Described as above. The note with it: Five cell lines viability, CellTiter-Glo ATP luminescence, 48-72 h; max response: active compounds read low. A digest of the protocol:
as §1

Test [3] has as its system HACAT. Briefly: qHTS assay to identify novel small-molecules to repurpose for Merkel cell carcinoma treatment (AID 1296009). Note: nearly all actives have a fitted effect of over 60% in size. The note with it: MCC and control cell lines, CellTiter-Glo viability, 72 h; at 44.8 µM (top of the series) unless noted. An outline of the steps: (§2)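 Cells exposed to NPC (8-point) and MIPE (11-point) compound dilutions for 72 hr at 37 degree celsius; viability read by CellTiter-Glo luminescence, normalized to no-cell and DMSO in-plate controls.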

The next test concerns MCC-13. Described as above. The note with it: MCC and control cell lines, CellTiter-Glo viability, 72 h; series mostly up to 46 µM. A digest of the protocol: as §2
For a further test, the system named is MCC-26. The test is described as above. The note with it: MCC and control cell lines, CellTiter-Glo viability, 72 h; series mostly up to 46 µM. A digest of the protocol:
as §2

In a further test the test system is MKL-1. Described as above. The note with it: MCC and control cell lines, CellTiter-Glo viability, 72 h; series mostly up to 46 µM. An outline of the steps:
as §2

Another test relates to MKL-2. Described as above. The note with it: MCC and control cell lines, CellTiter-Glo viability, 72 h; series mostly up to 46 µM. A digest of the protocol:
as §2

A further test concerns UISO. The description is as above. The note with it: MCC and control cell lines, CellTiter-Glo viability, 72 h; series mostly up to 46 µM. An outline of the steps: as §2
Another test deals with WaGa. The description is as above. The note with it: MCC and control cell lines, CellTiter-Glo viability, 72 h; series mostly up to 46 µM. An outline of the steps: as §2
The subject of a further test is C33A. Briefly: Primary qHTS to identify gynecologic anti-cancer compounds using libraries of approved drugs and bioactive compounds (AID 1345084). Note: nearly all actives have a fitted effect of over 55% in size. Note: potency is the fitted concentration of half-maximal effect. The note with it: Gynecologic cancer cell panel viability, ATPlite luminescence, 48 h; series mostly up to 57.5 µM. An outline of the steps: (§3)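 ATP-based viability (ATPlite), 1,000 cells/well, 16 h pre-incubation, 48 h compound at 37 C, 5% CO2, 15 min RT before read.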

A further test has as its system CAOV3. The description is as above. The note with it: Gynecologic cancer cell panel viability, ATPlite luminescence, 48 h; series mostly up to 57.5 µM. A digest of the protocol: as §3
In the next test the test system is CASKI. The test is described as above. The note with it: Gynecologic cancer cell panel viability, ATPlite luminescence, 48 h; series mostly up to 57.5 µM. A digest of the protocol: as §3
In a further test the test system is Es-2. Described as above. The note with it: Gynecologic cancer cell panel viability, ATPlite luminescence, 48 h; series mostly up to 57.5 µM. A digest of the protocol: as §3
The subject of a further test is HeLa. The test is described as above. The note with it: Gynecologic cancer cell panel viability, ATPlite luminescence, 48 h; series mostly up to 57.5 µM. A digest of the protocol: as §3
Another test relates to W2. In words: qHTS profiling for inhibitors of Plasmodium falciparum proliferation (AID 504749). Note: potency is the fitted concentration of half-maximal effect; nearly all actives have a fitted effect of over 60% in size. The note with it: P. falciparum in erythrocytes, SYBR Green DNA, 72 h; series mostly up to 28.7 µM. An outline of the steps: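 P. falciparum-infected erythrocytes (0.3% parasitemia, 2.5% hematocrit final) were exposed to compounds for 72 h at 37 C in 5% CO2, then lysed with SYBR Green buffer overnight at room temperature; parasite DNA fluorescence was normalized to artemisinin and DMSO controls.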

The subject of test [4] is NIH3T3. Briefly: qHTS assay to identify novel small-molecules to repurpose for Merkel cell carcinoma treatment (AID 1296009). Note: nearly all actives have a fitted effect of over 60% in size. The note with it: MCC and control cell lines, CellTiter-Glo viability, 72 h; at 44.8 µM (top of the series). A digest of the protocol:
as §2

In the case of `CC(=O)OCC(=O)[C@H]1CC[C@H]2[C@@H]3CCC4=CC(=O)CC[C@]4(C)[C@H]3CC[C@]12C`, the max response is 1.7% in the test on CRL-7250, -19.8% in the test on KB-3-1 and 0.692% in the test on NIH3T3 [2]. For the same compound, the compound was classed as inactive in the test on HaCat [1] and with HACAT [3]. The Potency result in the test with MCC-13, in the test on MCC-26, in the test on MKL-1, in the test on MKL-2, with UISO and with WaGa was “inactive” each time. Further, the Potency entry in the test on C33A, in the test with CAOV3, in the test on CASKI and in the test on Es-2 was “inactive” each time. Also, the Potency in the test with HeLa was 11.2 µM (active).
As for `CN1CCN(c2cc3c(cc2F)c(=O)c(C(=O)O)cn3-c2ccc(F)cc2)CC1`, the Potency in the test on W2 was 12 µM (active). Further, the max response in the test on CRL-7250 was -1.2%; in the test on HaCat [1], 2%; with KB-3-1, -5.32%; in the test on NIH3T3 [2] it was -2.14%. The Potency entry in the test with MCC-13, with MCC-26, with MKL-1, in the test on MKL-2, with UISO and in the test with WaGa was “inactive” in each case. The Potency result with C33A, in the test with CAOV3, in the test with CASKI, in the test on Es-2 and in the test with HeLa was “inactive” throughout.
With `O=C(NC1CCN(CCc2c[nH]c3ccccc23)CC1)c1ccccc1`, the max response with CRL-7250 is -5.92%; with KB-3-1 it was -0.418%; with NIH3T3 [2] it was -2.1%. The call in the test with HaCat [1] and in the test with HACAT [3] was inactive. Moreover, the Potency entry in the test with MCC-13, in the test with MCC-26, in the test with MKL-1, with MKL-2, in the test with UISO and in the test with WaGa was “inactive” each time. Moreover, the Potency entry in the test on C33A, in the test on CASKI and in the test with Es-2 was “inactive” throughout.
Regarding `O=C(Nc1cccc(C2=NCCN2)c1)Nc1cccc(C2=NCCN2)c1`, in the test on W2, the Potency is 1.69 µM (active). Also, the outcome in the test with CRL-7250 was inactive. The figures for the max response with HaCat [1], in the test with KB-3-1 and with NIH3T3 [2] were -0.992%, -7.99% and 1.41%, respectively. Besides, the Potency entry in the test with MCC-13, in the test on MCC-26, in the test with MKL-1, in the test with MKL-2, in the test with UISO and in the test on WaGa was “inactive” each time. The Potency entry in the test on C33A, with CAOV3, in the test on CASKI, in the test with Es-2 and with HeLa was “inactive” throughout.
For `CCCCCCCCCCCCCCC[C@H](O)[C@@H](N)CO`, the max response in the test on CRL-7250 was -2.05%; in the test with HaCat [1], -24.2%; with KB-3-1, -4.68%; in the test with NIH3T3 [2], -9.49%. Also, the Potency result in the test with MCC-13, in the test with MCC-26, in the test on MKL-1, in the test on MKL-2, in the test with UISO and in the test with WaGa was “inactive” throughout. Moreover, the Potency result in the test on C33A, with CASKI, in the test on Es-2 and in the test on HeLa was “inactive” in each case.
With `O=C(CCN1CCN2CCCC2C1)N1c2ccccc2Sc2ccc(Cl)cc21` (stereo not drawn), the Potency in the test with W2 is 3.01 µM (active). Also, the values for the max response with CRL-7250, with KB-3-1 and in the test on NIH3T3 [2] were -7.08%, 7.31% and 3.25%, respectively. In addition, in the test with HaCat [1], the compound was called inactive. For the same compound, the outcome with HACAT [3] is “inactive [at 17.4 µM]”. Further, the Potency result in the test on MCC-13, in the test with MCC-26, in the test on MKL-1, with UISO, in the test on WaGa and in the test on C33A was “inactive” each time. Besides, the Potency entry in the test with CASKI, with Es-2 and in the test with HeLa was “inactive” each time.
As for `Cc1cc(CC(=O)O)c(C)n1-c1ccc(Cl)cc1`, the Potency with W2 was 8.49 µM (active). Also, the compound was called inactive with CRL-7250, in the test on HaCat [1], in the test with NIH3T3 [2], in the test on HACAT [3] and in the test with NIH3T3 [4]. The max response with KB-3-1 was -2.45%. Further, the Potency result in the test with MCC-13, with MCC-26, in the test on MKL-1, in the test on UISO, in the test on WaGa and in the test on C33A was “inactive” throughout. In addition, the Potency entry in the test with CAOV3, in the test on CASKI, in the test on Es-2 and in the test with HeLa was “inactive” each time.
